Calls of active or inactive are those of the source. Unless noted, the rule behind the calls is not given here.
Assays:
[1] = test system: XIP peptide (Xip251-270) binding; experiment: XIP fragment 251-270 binding compounds – biochemical, small-molecule microarray, fluorescence 635/667 nm, 0.1 µg/mL protein, primary screen (AID 1182); conditions: fluorescent protein binding, 635 nm, higher = more signal, called active from +8 up or from −8 down
XIP peptide (Xip251-270) = experiment: compounds binding XIP fragment 251-270 – biochemical, small-molecule microarray, fluorescence 635/667 nm, 0.5 µg/mL protein, primary screen (AID 1183); conditions: fluorescence 635 nm, higher = more signal
[2] = blood-stage malaria parasite viability loss – strain 3D7, DAPI fluorescence, 100 nL, primary screen (AID 1184);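 note: parasites grown inside human red blood cells in medium with human serum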; conditions: P. falciparum 3D7 growth, 3 d, higher = more signal
[3] = target: Homeobox protein Hox-A13 (Mus musculus) (UniProt Q62424); experiment: disruptors of Hoxa13 oligonucleotide interaction – biochemical, fluorescence polarization, labeled oligonucleotide, primary screen (AID 1185); conditions: Hoxa13:DNA binding, 15 min, higher = more signal, called active from +8 up or from −8 down
Chain of Homeobox protein Hox-A13 (Mus musculus) (Q62424 whole entry, looked up): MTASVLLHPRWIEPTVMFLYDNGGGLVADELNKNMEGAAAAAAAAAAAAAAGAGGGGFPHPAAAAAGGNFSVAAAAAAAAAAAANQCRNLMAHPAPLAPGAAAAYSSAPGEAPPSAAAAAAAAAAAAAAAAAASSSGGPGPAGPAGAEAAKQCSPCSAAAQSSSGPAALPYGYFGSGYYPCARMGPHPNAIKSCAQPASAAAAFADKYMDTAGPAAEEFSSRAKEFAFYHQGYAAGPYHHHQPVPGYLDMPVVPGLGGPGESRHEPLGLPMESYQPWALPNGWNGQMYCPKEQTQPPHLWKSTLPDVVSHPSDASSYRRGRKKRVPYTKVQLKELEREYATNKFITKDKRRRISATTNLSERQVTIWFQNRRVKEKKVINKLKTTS

[4] = blockers of DNA damage checkpoint Chk1 activation – imaging, HeLa, hydroxyurea, phospho-Chk1 antibody, percent positive cells, primary screen (AID 1186); conditions: hydroxyurea-induced phospho-Chk1 immunofluorescence imaging, higher = more signal
[5] = blockers of DNA damage checkpoint Chk1 activation – imaging, HeLa, hydroxyurea, phospho-Chk1 nuclear intensity, primary screen (AID 1187); conditions: hydroxyurea-induced phospho-Chk1 immunofluorescence imaging, higher = more signal

| SMILES | composite z-score [1] | composite z-score (XIP peptide (Xip251-270)) | z-score [2] | z-score [3] | z-score [4] | z-score [5] |
| --- | --- | --- | --- | --- | --- | --- |
| N[C@@H](Cc1ccccc1)Cn1cc(-c2ccccc2)nn1 | -0.259 (inactive) | -0.533 | 0.942 | -0.823 (inactive) | 0.201 (inactive) | 0.117 (inactive) |
| CCCCC(CC)C(O)C1C=CC2C(=O)N(c3ccccc3)C(=O)C2N1Nc1ccccc1 (centres undefined) | -0.147 (inactive) | 0.216 | -0.392 | -1.89 (inactive) | -0.335 (inactive) | -0.23 (inactive) |
| CCCCCCc1nc(CCCc2cc3c(c(CCCCCC)n2)[Si](C(C)C)(C(C)C)OC3)cc2c1[Si](C(C)C)(C(C)C)OC2 | -0.53 (inactive) | -0.442 | -2.33 | -5.85 (inactive) | 0.28 (inactive) | 0.382 (inactive) |
| COCCOC(=O)N1C(=O)[C@@]2(c3cc(C#CCNC(N)=O)ccc31)[C@H](c1ccc(O)cc1)N1[C@H](c3ccccc3)[C@H](c3ccccc3)OC(=O)[C@H]1[C@@H]2C(=O)NC[C@H](O)c1ccccc1 | 1.82 (inactive) | 0.733 | -0.0916 | -3.19 (inactive) | -0.107 (inactive) | -0.369 (inactive) |
| CCOc1cc(C(O)C2C=CC3C(=O)N(c4ccccc4)C(=O)C3N2Nc2ccc([N+](=O)[O-])cc2)ccc1O (centres undefined) | -0.394 (inactive) | 0.546 | -1.76 | -5.51 (inactive) | 0.555 (inactive) | -0.452 (inactive) |
| Cc1ccc(S[C@]2(C(=O)NC3CC3)CC(=O)N(Cc3ccccc3)[C@@H]2c2ccc(CO)cc2)cc1 | 0.795 (inactive) | 0.327 | -0.308 | -2.47 (inactive) | 0.0616 (inactive) | 0.0892 (inactive) |
| CCOC(=O)C1=CCC(c2ccc([N+](=O)[O-])cc2)N(S(=O)(=O)c2ccc(C)cc2)C1 (centres undefined) | -0.15 (inactive) | 0.27 | -1.3 | -1.24 (inactive) | -0.021 (inactive) | 0.144 (inactive) |
| COC(=O)[C@@]1(Cc2ccccc2)[C@H]2c3cc(C(=O)N(C)C)n(Cc4c(-c5ccccc5)noc4C)c3C[C@H]2CN1C(=O)c1ccccc1 | 0.28 (inactive) | 0.12 | -1.74 | -2.59 (inactive) | 0.317 (inactive) | 0.0597 (inactive) |
| COC(=O)C1=CC(CCCO)=CC(C2CC2)N(Cc2sc3ccccc3c2Cl)C=C1C(=O)OC (centres undefined) | 0.827 (inactive) | 0.793 | -2.02 | -5.27 (inactive) | 0.0745 (inactive) | 0.263 (inactive) |
| COc1ccc([Si](C)(C)[C@H]2[C@H](CCn3cc([C@H](O)c4ccccc4)nn3)O[C@@]3(C(=O)N(Cc4cccc(N5CCC5=O)c4)c4ccccc43)[C@@H]2C)cc1 | 0.275 (inactive) | 0.444 | -1.98 | -2.56 (inactive) | -1.17 (inactive) | -0.364 (inactive) |
| CCOC(=O)C[C@H]1[C@H](OC(=O)c2ccc(-c3ccccc3)cc2)[C@@H](NC(=O)c2ccc(-c3ccccc3)cc2)c2cc(OCCCO)ccc2N1C(=O)Cc1ccc(OC)cc1 | -0.548 (inactive) | -0.057 | 0.555 | -1.54 (inactive) | -0.0323 (inactive) | 0.107 (inactive) |
| C[N+](C)(C)CCCCCCNC(=O)[C@H]1C[C@H]2C(=O)N3CCC[C@H]3C(=O)N2[C@H]1c1ccc(O)cc1 | 1.07 (inactive) | 0.276 | -1.03 | 0.0641 (inactive) | -0.428 (inactive) | -0.356 (inactive) |
| O=C/C=C/c1ccc2c(c1)OCO2 | -0.316 (inactive) | -0.232 | 0.775 | 1.04 (inactive) | 0.284 (inactive) | 0.774 (inactive) |
| Cc1ccccc1C(O)C1C=CC2C(=O)N(C)C(=O)C2N1Nc1ccccc1 (centres undefined) | 0.381 (inactive) | 0.632 | 1.11 | -3.24 (inactive) | 0.251 (inactive) | -0.594 (inactive) |
| CC(C)NC(=O)[C@@]1(Cc2ccccc2I)c2ccccc2C(=O)N(Cc2ccccc2)[C@H]1c1ccc(CO)cc1 | 0.257 (inactive) | 0.784 | -1.22 | -4.87 (inactive) | -0.303 (inactive) | -0.346 (inactive) |
| C=CC[C@]1(C(=O)N2CCOCC2)N=C(c2ccc(OCCCO)cc2)O[C@H]1c1ccccc1 | 0.661 (inactive) | 0.362 | -0.887 | -6.82 (inactive) | -0.274 (inactive) | -0.217 (inactive) |
| C=C(COC)C(=O)CC[C@@H](OC(=O)c1cccnc1)c1ccc(CO)o1 | 0.457 (inactive) | 0.496 | -0.469 | -4.3 (inactive) | 0.201 (inactive) | 0.679 (inactive) |

| SMILES | composite z-score [1] | composite z-score (XIP peptide (Xip251-270)) | z-score [2] | z-score [3] | z-score [4] | z-score [5] |
| --- | --- | --- | --- | --- | --- | --- |
| CC1CC/C=C\[C@H]2OC34C=CCN(Cc5ccccc5)C(=O)[C@H]3N(CCCCCO)C(=O)[C@@H]4C2C(=O)O1 (some centres undefined) | -0.0864 (inactive) | 0.525 | 1.65 | -5.11 (inactive) | -0.0458 (inactive) | -0.0669 (inactive) |
| COC(=O)[C@@]1(Cc2ccc(OC)cc2)[C@H]2c3cc(C(=O)N4CCCC4)n(Cc4cc(F)cc5c4OCOC5)c3C[C@H]2CN1C(=O)c1ccccc1 | 0.365 (inactive) | 0.857 | -1.72 | -6.08 (inactive) | 0.127 (inactive) | -0.271 (inactive) |
| CC(C)C(=C=CC[C@H](O)c1cccc(OCCO)c1)C[C@H](O)COCc1ccccc1 | 0.31 (inactive) | -0.376 | -1.49 | -3.93 (inactive) | -0.648 (inactive) | -0.289 (inactive) |
| O=C(O)[C@@]1(Cc2ccccc2)N=C(c2ccc(OCCCO)cc2)O[C@H]1c1ccccc1 | 0.213 (inactive) | 0.427 | 0.653 | -5.03 (inactive) | -0.294 (inactive) | -0.224 (inactive) |
| COCCOC(=O)N1C(=O)[C@@]2(c3cc(C#CCC(C(=O)OC)C(=O)OC)ccc31)[C@H](C(=O)N1CCN(c3ncccn3)CC1)[C@H]1C(=O)O[C@H](c3ccccc3)[C@H](c3ccccc3)N1[C@@H]2c1ccc(OCCO)cc1 | 0.262 (inactive) | 0.698 | -2.22 | 2.45 (inactive) | -0.576 (inactive) | -0.833 (inactive) |
| O=C1OCCC=C[C@H]2OC34C=CCN(Cc5ccccc5)C(=O)[C@H]3N(CCCCCCO)C(=O)[C@@H]4C12 (some centres undefined) | -0.271 (inactive) | 0.8 | 0.0921 | -4.32 (inactive) | 0.249 (inactive) | 0.489 (inactive) |
| CCCNC(=O)[C@@]1(c2ccc([N+](=O)[O-])cc2)CC(=O)N(CC23CC4CC(CC(C4)C2)C3)[C@@H]1c1ccc(CO)cc1 | 0.462 (inactive) | 0.424 | 0.0816 | -4.89 (inactive) | -0.29 (inactive) | -0.683 (inactive) |
| O=C1N(CCS(=O)(=O)c2ccccc2)Cc2ccccc2[C@H]2OC(c3ccc(OCCCO)cc3)=N[C@@]12CCS(=O)(=O)c1ccccc1 | 2.05 (inactive) | 0.81 | -2.09 | -0.483 (inactive) | -0.44 (inactive) | -0.346 (inactive) |
| COc1ccc(CCNC(=O)[C@@H]2c3ccccc3C(=O)N(Cc3ccc(OC(F)(F)F)cc3)[C@H]2c2ccc(CO)cc2)cc1 | 0.987 (inactive) | 0.486 | -0.756 | -4.53 (inactive) | -0.232 (inactive) | -0.312 (inactive) |
| O=C1C=CC(=O)[C@@H]2CC(COc3ccccc3)=C3[C@@H](CCc4ccccc4)OB(O)C[C@@H]3[C@H]12 | -0.193 (inactive) | 0.433 | -1.73 | -5.92 (inactive) | -0.042 (inactive) | 0.528 (inactive) |
| Cc1ccc([C@H]2C(C(=O)O)=C[C@@H](C)N2S(=O)(=O)c2ccc(C)cc2)cc1 | 1.78 (inactive) | -0.43 | 0.159 | -3.09 (inactive) | 0.502 (inactive) | 0.176 (inactive) |
| O=C1N(CCS(=O)(=O)c2ccccc2)c2ccccc2C[C@@]12COC(c1ccc(OCCCO)cc1)=N2 | 2.06 (inactive) | 0.861 | -1.39 | -4.69 (inactive) | -0.0621 (inactive) | -0.223 (inactive) |
| COCCCNC(=O)[C@@]1(C)c2ccccc2C(=O)N(Cc2cc(C(F)(F)F)cc(C(F)(F)F)c2)[C@H]1c1ccc(CO)cc1 | 0.707 (inactive) | 0.875 | -0.577 | -3.6 (inactive) | -0.385 (inactive) | 0.0021 (inactive) |
| C=CCNC(=O)[C@H]1[C@@H]2C(=O)O[C@@H](c3ccccc3)[C@@H](c3ccccc3)N2[C@@H](c2ccc(O)cc2)[C@]12C(=O)N(C(=O)OCCOC)c1ccc(C#CCCO)cc12 | 0.855 (inactive) | 0.72 | -0.353 | -3.9 (inactive) | -0.537 (inactive) | -0.532 (inactive) |
| CO[C@H]1O[C@H](CO)[C@@H](OC(=O)Nc2ccc3c(c2)OCO3)[C@H](OC(=O)Nc2ccccc2)[C@H]1OC(=O)Nc1ccccc1 | 0.981 (inactive) | 0.831 | -2.49 | -4.76 (inactive) | -0.328 (inactive) | -0.439 (inactive) |
| C=CCOC(=O)[C@@H]1[C@H]2C(=O)O[C@H](c3ccccc3)[C@H](c3ccccc3)N2[C@H](c2ccc(OCCOC(=O)[C@@H]3C[C@@H]4C(=O)N[C@@H](Cc5ccccc5)C(=O)N4[C@@H]3c3cccc(OCCO)c3)cc2)[C@@]12C(=O)Nc1ccc(I)cc12 | 0.299 (inactive) | 0.738 | -1.69 | -0.282 (inactive) | 0.0948 (inactive) | 0.608 (inactive) |
| CCCC[C@@H]1C[C@H]1[C@@H](NC(=O)c1ccc(-c2ccccc2)cc1)c1ccc(-c2ccccc2)cc1 | 0.0014 (inactive) | -0.532 | -1.05 | -1.24 (inactive) | 0.558 (inactive) | 0.394 (inactive) |

From PubChem BioAssay
